The values below come from PubChem BioAssay (EPA / NIEHS).

Assay [1] in a line: CCTE_Shafer_MEA_dev_spike_duration_mean: CCTE's Neural Network Formation Assay for Mean Spike Duration, Shafer Lab (AID 2284051).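 Also: mean network spike duration pooled as area under curve over DIV 5 to 12 recordings.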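 As to AC50: potency for a decrease in mean network spike duration versus DMSO.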 An outline of the steps: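 With DMSO as baseline, loss of mean network spike duration was scored from extracellular recordings of rat cortical neurons on MEA plates. Exposure spanned plating to DIV 12; the four recording days were collapsed into one AUC value.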

Assay [2] in a line: CCTE_Shafer_MEA_dev_network_spike_duration_std: CCTE's Neural Network Formation Assay for Standard Deviation of Network Spike Duration, Shafer Lab (AID 2284052).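 Also: area under curve of spike duration SD across recording days 5 to 12; hits are decreases in network spike duration SD versus DMSO vehicle.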 The method in brief: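 Developing networks of rat cortical neurons were exposed over twelve days in vitro on 48-well MEA plates. Trapezoidal AUC of recordings (DIV 5–12) was analysed for signal loss relative to DMSO vehicle.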

Assay [3] in a line: CCTE_Shafer_MEA_dev_per_network_spike_spike_number_mean: CCTE's Neural Network Formation Assay for Mean Number of Spikes in a Network Spike, Shafer Lab (AID 2284053). An outline of the steps:
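First, rat cortical cells (1.5 x 10^5/well) were seeded onto MEA wells; second, dosing began at plating and was refreshed on DIV 5 and 9; finally, network-spike spike counts across DIV 5–12 were summarized as AUC.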

Assay [4] in a line: CCTE_Shafer_MEA_dev_per_network_spike_spike_percent: CCTE's Neural Network Formation Assay for Percent of Spikes in a Network Spike, Shafer Lab (AID 2284054). The method in brief:
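Developing networks of rat cortical neurons are dosed at day 0 and recorded extracellularly four times up to day 12. The endpoint is the area under the curve of percent spikes in network spikes, fitted in the negative direction relative to DMSO.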

A short description of assay [5]: CCTE_Shafer_MEA_dev_LDH: CCTE's Lactate Dehydrogenase Assay for Cytotoxicity in the Neural Network Formation Assay, Shafer Lab (AID 2284068; active = hit-call score of the fitted dose curve at least 0.9, where 1 is the maximum;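 also: exposure for twelve days from plating with re-dosing on DIV 5 and 9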). The method in brief:
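Developing rat cortical networks on MEA plates are exposed to compound for 12 days from plating. LDH activity is measured spectrophotometrically, with DMSO as baseline.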

Assay [6] can be described thus: UKN5_HCS_SBAD2_cell_viability: Viability Assessment in the University of Konstanz (UKN) Leist Lab Neurite Outgrowth Assay in human iPSC-derived immature Dorsal Root Ganglia Neurons (UKN5) (AID 2284056). The method in brief:
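iPSC-derived immature peripheral neurons (SBAD2) seeded on Matrigel with CHIR99021, SU5402 and DAPT, dosed 1 h later for 24 h. Viability from Hoechst H-33342 and calcein-AM live staining, high-content imaging; bidirectional fit versus DMSO.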

Assay [7] in a line: CCTE_Shafer_MEA_acute_AB: CCTE's Alamar Blue Assay for Cytotoxicity in the Neural Acute Assay, Shafer Lab (AID 2284069; active = hit-call score of the fitted dose curve at least 0.9, where 1 is the maximum;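 also: active compounds lower the viability signal compared with DMSO wells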). An outline of the steps: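 Cytotoxicity endpoint for acute MEA exposures of primary rat cortical neurons on day 13 or 15. Resazurin reduction is read fluorescently at 544/590 nm, with DMSO as the negative-control baseline.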
A short description of assay [8]: UKN5_HCS_SBAD2_neurite_outgrowth: University of Konstanz (UKN) Leist Lab Neurite Outgrowth Assay in human iPSC-derived immature Dorsal Root Ganglia Neurons (UKN5) (AID 2284070). The conditions noted are these: actives raise or lower the signal. An outline of the steps:
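Neurite outgrowth is quantified as calcein-AM-labelled neurite area in human iPSC-derived peripheral neurons treated for 24 h, starting 1 h after plating in medium with CHIR99021 (1.5 uM), SU5402 (5 uM) and DAPT (5 uM).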

For another assay, the system named is DIO3 (gene 1735). Put plainly: CCTE_GLTED_hDIO3: CCTE's human Deiodinase 3 (DIO3) Inhibition Assay, Great Lakes Toxicology and Ecology Division (GLTED) Lab (AID 2284055; active = hit-call score of the fitted dose curve at least 0.9, where 1 is the maximum;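 also: potency is for inhibition seen as loss of released iodide signal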). The method, then:
CCTE_GLTED_hDIO3 is a cell-free, single-readout assay designed to test the inhibitory activity of chemicals toward human iodothyronine Deiodinase type 3 (DIO3) enzyme. Enzyme is incubated in presence of test chemical for 3 hours during which uninhibited enzyme liberates free iodide from substrate. Free iodide is measured in a second step using the Sandell-Kolthoff method.CCTE_GLTED_hDIO3 is the assay component measured from the CCTE_GLTED_hDIO3 assay. It is designed to make measurements of enzyme activity, a form of enzyme reporter, as detected with absorbance signals by spectrophotometry.Data from the assay component CCTE_GLTED_hDIO3 was analyzed into 1 assay endpoint. This assay endpoint, CCTE_GLTED_hDIO3, was analyzed in the positive analysis fitting direction relative to DMSO as the negative control and baseline of activity. Using a type of enzyme reporter, loss-of-signal activity can be used to understand changes in the enzymatic activity as they relate to the gene DIO3. Furthermore, this assay endpoint can be referred to as a primary readout, because the performed assay has only produced 1 assay endpoint. To generalize the intended target to other relatable targets, this assay endpoint is annotated to the 'deiodinase' intended target family, where the subfamily is 'deiodinase Type 3'.
[…] assay, developed at Great Lakes Toxicology and Ecology Division (GLTED) within the EPA's Center for Computational Toxicology and Exposure (CCTE), is designed to test the chemicals' ability to inhibit DIO3. Assay uses human deiodinase type 3 (DIO3) enzyme produced with adenovirus expression system. Assay is based on iodide release measured by the Sandell-Kolthoff method and is run in 96-well plate format with assay plates run in triplicate (n=3). The method used for the deiodinase assay was largely based on Renko et al. (2012, 2015). These works describe the utilization of the SK reaction to measure deiodinase-liberated iodide in a 96-well-plate format. The SK reaction is based on the reduction of the yellow-colored cerium IV to the non-colored cerium III by arsenic, with the rate of this reaction increased in the presence of iodide in a concentration-dependent manner (Sandell and Kolthoff, 1937). Iodinated test chemicals can interfere as competitive inhibitors, or if the stock chemical has contaminating free-iodide present. Other chemicals, e.g.: nitrite, iron, and thiocyanate can interfere with the Sandell-Kolthoff reaction (see Sandell and Kolthoff, 1937).

A short description of assay [9]: CCTE_Shafer_MEA_dev_AB: CCTE's Alamar Blue Assay for Cytotoxicity in the Neural Network Formation Assay, Shafer Lab (AID 2284083; active = hit-call score of the fitted dose curve at least 0.9, where 1 is the maximum;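 also: resazurin reduction fluorescence as viability of cultured neurons; twelve days of exposure from plating with re-dosing on DIV 5 and 9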). An outline of the steps:
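Cytotoxicity companion to the developmental MEA: primary rat cortical neurons, 12-day exposure starting day 0, compound refreshed DIV 5 and 9; resazurin fluorescence, fitted against DMSO vehicle.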
On the technique in general: Alamar Blue is a resazurin reagent that responds to reducing activity.

Where “and” joins values, the source holds several entries; their conditions need not be identical. Equal values may be shown once. Inconclusive results are not listed. Calls of active or inactive are those of the source. The calls were made as follows, unless noted: active = hit-call score of the fitted dose curve at least 0.9, where 1 is the maximum; inactive = score below 0.9.

Turning to `CC(Oc1cccc(Cl)c1)C(=O)O` (stereo not drawn), the outcome in [1], in [2], in [3], in [4] and in assay [5] was inactive.
As for `CCOC(=O)CC(SP(=O)(OC)OC)C(=O)OCC` (stereo not drawn), the compound was classed as inactive in assay [1], in [2], in [3], in assay [4], in assay [6] and in assay [5]. For the same compound, the call in assay [7] and in assay [8] was inactive.
Usually AC50 stands for the concentration at which the activity in the assay is half-maximal. As for `C=C(C)[C@H]1Cc2c(ccc3c2O[C@@H]2COc4cc(OC)c(OC)cc4[C@@H]2C3=O)O1`, the AC50 is 35.4 nM (active) and 21.1 nM (active) in assay [1]; 27.7 nM (active) and 14.6 nM (active) in assay [2]; 0.0145 µM (active) in assay [3]; 16.8 nM (active) and 13.3 nM (active) in assay [4]; 2.39 µM (active) in the assay on DIO3 (gene 1735); 16.4 nM (active) and 15.4 nM (active) in assay [5]. Also, the AC50 in assay [9] is 38.4 nM (active) and 57.1 nM (active). Besides, the result in assay [7] was inactive.
As for `COP(=O)(OC)C(O)C(Cl)(Cl)Cl` (stereo not drawn), the AC50 in assay [1] is 50 µM (active) and 15 µM (active); in [3], 50 µM (active) and 15 µM (active); in assay [4] it was 50 µM (active) and 15 µM (active); in assay [6], 9.96 µM (active); in [5], 3.52 µM (active) and 1.47 µM (active); in assay [9], 50 µM (active) and 1.05 µM (active). The result in assay [2], in assay [7] and in assay [8] was inactive.
With `CN(C)[C@@H]1C(=O)C(C(N)=O)=C(O)[C@@]2(O)C(=O)C3=C(O)c4c(O)cccc4[C@@](C)(O)[C@H]3[C@H](O)[C@@H]12`, the AC50 is 66.2 µM (active) in assay [1]; 50 µM (active) in [3]; 89.4 µM (active) in [4]; 71.9 µM (active) and 25.6 µM (active) and 24.8 µM (active) in the assay with DIO3 (gene 1735); 77.7 µM (active) in assay [5]; 50 µM (active) in assay [9]. Also, the result in assay [2] and in [7] was inactive.
In the case of `CC(=NC#N)N(C)Cc1ccc(Cl)nc1`, the compound was called inactive in assay [1], in assay [2], in assay [3], in assay [4], in assay [6] and in assay [7]. Also, the result in assay [8] and in [9] was inactive.
Take `Cc1ccn2nc(S(=O)(=O)Nc3c(F)cccc3F)nc2n1`: in assay [7], the call was inactive.
For `CCOP(=S)(OCC)SCCSCC`, the call in assay [1], in assay [2], in [3], in [4], in [5] and in assay [9] was inactive.
With `CCOP(=S)(OCC)Oc1ccc2c(C)c(Cl)c(=O)oc2c1`, the outcome in assay [2] and in assay [7] was inactive. Besides, the concentration at half-maximal activity (AC50) in assay [3] is 24.4 µM (active); in [4] it was 82.2 µM (active); in [5] it was 76.4 µM (active); in assay [9], 78.4 µM (active).
Consider `COc1cc(OC)nc(Sc2cccc(Cl)c2C(=O)O)n1`, for which, in assay [7], the compound was called inactive.
With `CCOP(=S)(OCC)Oc1ccc([N+](=O)[O-])cc1`, the outcome in [1], in [2], in [3], in [4], in assay [5] and in [9] was inactive.
As for `CCCOCC(=Nc1ccc(Cl)cc1C(F)(F)F)n1ccnc1`, the half-maximal activity concentration (AC50) with DIO3 (gene 1735) is 2.38 µM (active). Besides, in assay [7], the result was inactive.
With `C[N+]1(C)CCCCC1`, the compound was called inactive in [1], in [2], in assay [3], in assay [4], in assay [7] and in assay [9].
With `COP(=O)(OC)OC(Br)C(Cl)(Cl)Br` (stereo not drawn), the half-maximal activity concentration (AC50) in assay [1] was 8.37 µM (active) and 12.8 µM (active); in assay [2], 4.26 µM (active) and 9.92 µM (active); in assay [3], 8.92 µM (active) and 10.3 µM (active); in assay [4] it was 8.6 µM (active) and 12 µM (active); in [5], 6.64 µM (active) and 17.1 µM (active); in assay [9], 7.73 µM (active) and 16.4 µM (active).
Turning to `FC(F)C(F)(F)OCC(Cn1cncn1)c1ccc(Cl)cc1Cl` (stereo not drawn), the outcome in assay [7] was inactive.
With `Nc1c(Cl)cc([N+](=O)[O-])cc1Cl`, the result in assay [7] was inactive.
On to `CCCSP(=O)(OCC)SCCC`, for which the AC50 in [1] is 36.2 µM (active) and 27.2 µM (active); in assay [3], 15.8 µM (active) and 27.3 µM (active); in [4] it was 24.3 µM (active) and 26.5 µM (active); in [5], 15.7 µM (active) and 15.4 µM (active); in assay [9] it was 20.6 µM (active) and 18.7 µM (active). Moreover, the compound was classed as inactive in assay [2].
As for `CN(C)NC(=O)CCC(=O)O`, the result in assay [7] was inactive.
Turning to `CCCSP(=O)(OCC)Oc1ccc(Br)cc1Cl` (stereo not drawn), the outcome in [1], in assay [2], in assay [3], in assay [4] and in assay [9] was inactive. Moreover, the AC50 in [5] was 1.79 µM (active).
Regarding `CCc1cccc(CC)c1N(COC)C(=O)CCl`, the half-maximal activity concentration (AC50) in the assay on DIO3 (gene 1735) is 52.3 µM (active).
In the case of `N#CSCSC#N`, the result in assay [7] was inactive.
Consider `CC(COc1ccc(Oc2ccccc2)cc1)Oc1ccccn1` (stereo not drawn), for which the result in assay [7] was inactive.
With `CCNc1nc(Cl)nc(NC(C)(C)C#N)n1`, in the assay on DIO3 (gene 1735), the half-maximal activity concentration (AC50) is 21.5 µM (active).
Turning to `S=C1NCCN1`, the AC50 in [1] is 5.64 µM (active). The outcome in assay [2], in assay [3], in [4], in assay [5] and in assay [9] was inactive.
`CC(C)[C@H](C(=O)O[C@H](C#N)c1cccc(Oc2ccccc2)c1)c1ccc(Cl)cc1`: the AC50 is 4.47 µM (active) in assay [1], 3.72 µM (active) in assay [3], 0.732 µM (active) in assay [4] and 0.0209 µM (active) in assay [9]. Further, the outcome in [5] was inactive.
In the case of `CCc1cnc(C2=NC(C)(C(C)C)C(=O)N2)c(C(=O)O)c1` (stereo not drawn), the result in assay [7] was inactive.
Turning to `CCOP(=O)(OCC)Oc1cc(C)nc(C(C)C)n1`, the outcome in assay [1], in assay [2], in [3], in [4], in assay [5] and in assay [9] was inactive.
On to `CCCCSP(=O)(SCCCC)SCCCC`, for which the AC50 in assay [1] is 50 µM (active) and 16.1 µM (active); in assay [3] it was 50 µM (active) and 17 µM (active); in assay [4] it was 68.3 µM (active) and 49.9 µM (active); in assay [5] it was 27.3 µM (active) and 49.9 µM (active); in [9], 50 µM (active) and 63.1 µM (active). Also, the result in assay [2] was inactive.
